The test system of one test is HaCat. Kind of test: Cytotoxic Profiling of Annotated Libraries Using Quantitative High-Throughput Screening (AID 1296008). As to max response: % is scaled to controls: 0 for no effect and ±100 for the full control effect. The conditions noted are these: Five cell lines viability, CellTiter-Glo ATP luminescence, 48-72 h; max response: active compounds read low. In a few lines: (§1)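 Cytotoxicity was measured as CellTiter-Glo ATP luminescence, read after 10 min at room temperature. Compound treatment of the cells lasted 48 or 72 hr at 37 degrees Celsius in a qHTS format.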

The subject of the next test is KB-3-1. Described as above. Particulars: Five cell lines viability, CellTiter-Glo ATP luminescence, 48-72 h; max response: active compounds read low. In a few lines: as §1
On the technique in general: ATP-based viability assays read luminescence as a measure of living cells.

For another test, the system named is HEK293. The description is as above. The conditions noted are these: Five cell lines viability, CellTiter-Glo ATP luminescence, 48-72 h; max response: active compounds read low. In a few lines: as §1
For the next test, the system named is W2. The test is described as follows: qHTS profiling for inhibitors of Plasmodium falciparum proliferation (AID 504749). The conditions noted are these: P. falciparum in erythrocytes, SYBR Green DNA, 72 h; series mostly up to 28.7 µM. In a few lines: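 In a 72 h erythrocytic culture (37 C, humidified, 5% CO2) at 2.5% hematocrit and 0.3% starting parasitemia, compounds were tested; SYBR Green I in detergent lysis buffer stained parasite DNA overnight.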
On the technique in general: In qHTS, concentration-response curves come from the screen itself.

Where “and” joins values, the source holds several entries; their conditions need not be identical. Identical values can stand only once. Results filed as inconclusive are left out. Some structures have more than one record in an assay (separate samples or runs), and their calls can disagree. A number with no mark means an inactive call. Calls of active or inactive are those of the source. Calls follow the shape of the dose curve; as a rule, active = well fitted inhibition curve with a large enough effect; inconclusive = small, poorly fitted or top-dose-only effect; inactive = flat fitted curve, though single readings scatter.
Also: nearly all actives have a fitted effect of over 60% in size.
Potency is read from the fitted curve at half-maximal effect.

Turning to `C[C@H](NC(=O)C(=O)Nc1ccccc1C(C)(C)C)C(=O)N[C@@H](CC(=O)O)C(=O)COc1c(F)c(F)cc(F)c1F`, the compound was classed as inactive with HaCat and with KB-3-1.

Take `C=CCc1ccc(O)c(-c2ccc(O)c(CC=C)c2)c1`: the max response in the test with HEK293 was -27.3%. The Potency with HaCat was 20.9 µM (active).

With `COc1ccc2c(Oc3ccc(NC(=O)c4c(C)n(CC(C)(C)O)n(-c5ccccc5)c4=O)cc3F)ccnc2c1`, the max response in the test on HaCat is 2.66% and -22.8%; in the test with KB-3-1 it was -19.2%.

As to `COCCCCC(=NOCCN)c1ccc(C(F)(F)F)cc1`, the Potency in the test with W2 is 2.69 µM (active).

For `Cc1nnc(C(C)C)n1C1C[C@H]2CC[C@@H](C1)N2CC[C@H](NC(=O)C1CCC(F)(F)CC1)c1ccccc1` (stereo not given in full), the figures for the max response with HaCat and with KB-3-1 were 3.6% and 3.29%, respectively.

As for `O=C(N[C@@H](c1ccccc1)[C@@H]1CCCCN1)c1cccc(C(F)(F)F)c1Cl`, the figures for the max response in the test on HaCat and in the test with KB-3-1 were 4.43% and -7.93%, respectively.

Consider `CC[C@@H]1C=C(C)C[C@H](C)C[C@H](OC)[C@H]2O[C@@](O)(C(=O)C(=O)N3CCCC[C@@H]3C(=O)O[C@H](C(C)=C[C@@H]3CC[C@H](Cl)[C@H](OC)C3)[C@H](C)[C@@H](O)CC1=O)[C@H](C)C[C@H]2OC`, for which the Potency with HEK293 is 16.6 µM (active). The call in the test on KB-3-1 was inactive.

Turning to `NC(=O)c1cccc2[nH]c(-c3ccc([C@H]4CCCN4)cc3F)nc12`, the max response in the test on KB-3-1 is -3.95%.

Turning to `Cc1ccc(C(=O)Nc2cccc(C(F)(F)F)c2)cc1Nc1nc(-c2cccnc2)nc2c1cnn2C`, the Potency in the test with HEK293 was 13.2 µM (active). In the test on KB-3-1, the max response is -14.6%.

For the compound `COc1cc2ncnc(Nc3ccc(F)c(Cl)c3)c2cc1OCCCN1CCOCC1`, the Potency was 7.62 µM (active) and 16.8 µM (active) in the test with HEK293; 531 nM (active) and 2.06 µM (active) in the test on HaCat. Moreover, the max response with HaCat is -57.3%; in the test on KB-3-1, -3.97% and -1.38% and 3.83%.

Source of the values: PubChem BioAssay (NCATS).
